Measured values taken from the supplement of paper PMC6555819.

Legend:
Assay in all cases: PBM binding z-score (relative to random genomic background probes); higher = stronger binding; sequences stand for … in GC…GCGATTGACAGCGTAGAATGAAGG
[1] = tested on: PPARg:RXRa DBDmut IVT, anti-RXR (DBD mutation: RXRa K156A/R161A, NR concentration 270 nM, RXRa partner concentration 90 nM)
Method in brief: (§1)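 Scanned fluorescence from custom Agilent 4×180K protein-binding microarrays was regression-normalized. Binding z-scores use random background probes as reference. Ligand-free nuclear receptor dimers were incubated on the arrays for 1 h and detected with antibodies against each partner (one per run).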

[2] = tested on: PPARg:RXRa IVT, anti-PPARg (NR concentration 270 nM, RXRa partner concentration 90 nM)
Method in brief: as §1

[3] = tested on: PPARg DBDmut:RXRa IVT, anti-PPARg (DBD mutation: PPARg1 K132A/R137A, NR concentration 270 nM, RXRa partner concentration 90 nM)
Method in brief: as §1

[4] = tested on: PPARg DBDmut IVT, anti-PPARg (DBD mutation: PPARg1 K132A/R137A, NR concentration 270 nM)
Method in brief: as §1

[5] = tested on: PPARg homodimer (NR concentration 180 nM)
Method in brief: as §1

[6] = tested on: PXR:RXRa (NR concentration 270 nM, RXRa partner concentration 90 nM)
Method in brief: as §1

[7] = tested on: PXR homodimer (NR concentration 270 nM)
Method in brief: as §1

[8] = tested on: RARa:RXR (NR concentration 270 nM, RXRa partner concentration 90 nM)
Method in brief: as §1

[9] = tested on: RARa homodimer (NR concentration 270 nM)
Method in brief: as §1

[10] = tested on: RARb:RXRa (NR concentration 270 nM, RXRa partner concentration 90 nM)
Method in brief: as §1

[11] = tested on: RARb homodimer (NR concentration 270 nM)
Method in brief: as §1

[12] = tested on: RARg:RXRa (NR concentration 270 nM, RXRa partner concentration 90 nM)
Method in brief: as §1

[13] = tested on: RARg homodimer (NR concentration 270 nM)
Method in brief: as §1

[14] = tested on: RXRa DBDmut IVT, anti-RXR (DBD mutation: RXRa K156A/R161A, NR concentration 90 nM)
Method in brief: as §1

[15] = tested on: RXRa homodimer (NR concentration 180 nM)
Method in brief: as §1

[16] = tested on: THRa:RXRa (NR concentration 90 nM, RXRa partner concentration 90 nM)
Method in brief: as §1

[17] = tested on: THRa homodimer (NR concentration 90 nM)
Method in brief: as §1

[18] = tested on: VDR homodimer (NR concentration 270 nM)
Method in brief: as §1

Sequence | PBM binding z-score [1] | PBM binding z-score [2] | PBM binding z-score [3] | PBM binding z-score [4] | PBM binding z-score [5] | PBM binding z-score [6] | PBM binding z-score [7] | PBM binding z-score [8] | PBM binding z-score [9] | PBM binding z-score [10] | PBM binding z-score [11] | PBM binding z-score [12] | PBM binding z-score [13] | PBM binding z-score [14] | PBM binding z-score [15] | PBM binding z-score [16] | PBM binding z-score [17] | PBM binding z-score [18]
TAGCCTAGGTGAGATCGGGCCAGTATACGCTATA | 0.128 | 1.07 | -0.934 | -1.25 | -0.915 | -0.281 | -0.98 | 0.347 | -1.23 | -0.0511 | -0.246 | -0.235 | 0.0324 | -1.2 | -0.204 | 1.52 | -0.733 | -0.357
CAAACTATGTCACAGAGGTCAAAGTCCGTGCGTA | 5.08 | 5.55 | 0.905 | 0.872 | 3.02 | 5.88 | 3.31 | 5.97 | 1.58 | 4.19 | 4.82 | 5.68 | 5.01 | 2.12 | 6.58 | 3.83 | 1.89 | 4.59
TAAACAGGGTCAAAGGCCAGAGTACGAATGTCGA | 3.53 | 5.43 | 2.69 | 2.41 | 3.24 | 4.51 | 0.672 | 6.19 | 0.87 | 4.33 | 3.41 | 5.73 | 4.81 | 3.1 | 7.01 | 3.51 | 0.558 | 3.45
GGAACGAGGGCATTCGAGTTGATAACATGGCGAT | 2.75 | 2.1 | 0.243 | 0.0771 | 0.605 | 4.02 | 1.36 | 0.915 | -0.696 | 1.68 | 0.66 | 1.41 | 1.74 | 3.17 | 1.08 | 3.37 | -0.138 | 3.48
CAGCCTAAGTCAGGGCCAGTATAGGAGGAACGTT | -0.358 | -0.577 | -1.05 | -1.43 | -0.193 | -0.653 | -0.125 | -0.178 | -0.484 | -0.134 | 0.00988 | -0.148 | -0.0459 | -0.572 | -0.223 | -0.328 | -0.317 | -0.363
TTACCAAGGTGAAGGTGGTTGATCCCTCTGTAGA | 1.73 | 2.52 | -0.348 | -0.272 | 0.43 | 0.325 | -0.346 | 0.45 | -0.245 | 1.37 | 0.653 | 0.26 | 0.431 | -0.51 | 0.689 | 1.78 | 0.829 | -0.454
ATATGTAGGTTAGCTGGGGTCATTCAAACTAGGC | 7 | 6.34 | 2.93 | 1.75 | 3.19 | 6.37 | 4.83 | 5.84 | 1.69 | 3.18 | 4.02 | 4.22 | 3.15 | 2.15 | 5.57 | 5.16 | 3.52 | 5.71
GCGACTGGGGCAAAGCAGGTTAACATAAGGTTGG | 4.62 | 3.42 | -0.747 | -0.874 | 0.353 | 0.721 | -0.496 | 1.1 | -0.822 | 1.05 | 1.27 | 0.386 | 0.747 | -0.0641 | 0.513 | 3.19 | 0.0848 | -0.0745
CAAACTAGGTTACCGGAAGGTCAAAGTCCGCATG | 7.31 | 6.8 | 1.12 | 1.42 | 4.03 | 4.47 | 1.65 | 5.36 | 1.39 | 3.9 | 4.55 | 6.15 | 4.19 | 0.838 | 4.64 | 3.68 | 1.66 | 2.56
TCGAGTAGGTTACCAATGGAGCATTCAGCTTTCT | 3.08 | 2.37 | -0.0505 | -0.361 | -0.556 | -0.0122 | -0.741 | -0.35 | -0.787 | 0.629 | -0.304 | 0.18 | 0.258 | 0.293 | 0.319 | -0.213 | -0.898 | -0.759
CCTTACGGGTCAAGATTATAGCACGGGTGGTACG | 1.74 | 2.81 | -0.14 | 0.0306 | 2.2 | 2.85 | -0.0377 | 4.07 | 1.11 | 3.98 | 2.79 | 4.4 | 4.24 | 0.558 | 5.02 | 2.02 | 0.000143 | 0.658
CCGACTGGGGCAAAGGTTACCATTCTCAGTACGA | 4.87 | 5.9 | 0.712 | 0.351 | 3.82 | 2.41 | -0.502 | 3.87 | -0.539 | 2.39 | 2.08 | 3.4 | 1.6 | 0.683 | 3.26 | 1.66 | -0.246 | -0.419
TCTCGGAGGACACGTAGGTCAGAGCTTTCCAGAG | 1.13 | 0.761 | -0.418 | -1.11 | 0.0512 | 0.765 | -0.00599 | 0.992 | -0.463 | 2.54 | 2.65 | 2.17 | 2.67 | 0.656 | 1.04 | 2.44 | 0.686 | 0.567
TCTGCTAGGTCAACGATGGTCGGCTAATCTGCTA | 4.31 | 4.05 | 0.027 | -0.0502 | 0.168 | 1.22 | -0.84 | 2.02 | -1.21 | 3.97 | 3.13 | 3.75 | 5.24 | 0.92 | 2.64 | 2.7 | 0.478 | -0.232
ACTATAAGTTGACTTAGGGCAACCGATACGACGC | -0.174 | 0.419 | 0.924 | 0.648 | 0.0162 | 0.385 | 0.624 | 0.604 | 0.56 | 1.2 | 1.03 | 1 | 1.11 | 0.718 | 0.692 | 2.4 | 0.322 | 0.647
ATACCACGGTGATCGTGAGGTCGTTGATACTAAC | -0.0691 | 0.808 | 0.255 | 0.824 | 0.823 | 1.6 | 0.891 | 1.57 | 0.137 | 0.885 | 1.47 | 0.858 | 0.379 | 0.514 | 1.1 | 2.65 | 2.42 | 2.44
